Source: PubChem BioAssay AID624465 (National Center for Advancing Translational Sciences (NCATS), 2012)
The campaign covered roughly 360,000 compounds. About 300 (0.083%) were called active. No stated cut-off is given here; in the data, active means activation above about 40%; inconclusive means between about 15% and that limit; inactive means weaker than that. Many of the other results were omitted from the sample, so actives are more common in it than they were.

These compounds were tested against D(2) dopamine receptor (Homo sapiens) (UniProt P14416) (assay: Beta-Arrestin HTS for Positive Allosteric Modulators of the Human D2 Dopamine Receptor: Agonists). Details: DiscoveRx PathHunter D2 beta-arrestin, luminescence, 90 min; active compounds read high; 100% = 57 uM dopamine signal.
Description: There is great interest in identifying small molecule ligands for G-protein coupled receptors (GPCRs) as nearly 50% of all FDA-approved drugs target these important receptor proteins. […] Amongst the dopamine receptors (DARs), the D2 is arguably one of the most validated drug targets in neurology and psychiatry. For instance, all receptor-based antiparkinsonian drugs primarily work via stimulating the D2 DAR, whereas all FDA-approved antipsychotic agents are antagonists of this receptor. The D2 DAR is also therapeutically targeted in other disorders such as restless legs syndrome, tardive dyskinesia, Tourette's syndrome, and hyperprolactinemia.
To this end, a miniaturized qHTS screen was developed to be screened against the Molecular Libraries Small Molecule Repository (MLSMR). This assay seeks to identify agonists against the D2 DAR.
NIH Molecular Libraries Probe Production Network [MLPCN]
NIH Chemical Genomics Center [NCGC]
PI Name: David Sibley, National Institutes of Neurological Disorders and Stroke
DiscoveRx D2 cells were thawed from frozen stock and seeded at 2,100 cells/ 3 uL/well media (DiscoveRx Plating Reagent 2) with MultiDrop Combi dispenser (Thermo Scientific, Logan, UT) onto white tissue culture treated 1536-well Aurora plates (Brooks Automation, Chelmsford, MA) and allowed to attach overnight at 37 deg C, 5% CO2. Next, 23 nL/well of compound solutions in DMSO were added with a pintool transfer (Kalypsis, San Diego, CA). As the positive control, 1 uL/well dopamine (EC100, 57 uM final concentration) diluted in buffer (HBSS + 10 mM HEPES + SMB + 0.1% Tween-20) was dispensed to 1 column of each plate. The rest of the plate was dispensed with buffer only, 1 uL/well as well. The cells were stimulated by compounds or dopamine control for 90 minutes at 37 deg C, 5% CO2, after which 1.5 ul/well of DiscoveRx detection reagent was added with BioRAPTR FRD dispenser. The detection reagent was prepared by mixing of Galacton Star Substrate, Emerald II solution and PathHunter buffer (supplied by the assay kit) together at 1:5:19 proportion accordingly just prior to dispensing. The plates were incubated at ambient temperature for 1 hour and then the luminescent signal was read on ViewLux plate reader (PerkinElmer, Waltham, MA).

D(2) dopamine receptor (Homo sapiens), sequence (P14416 whole entry, looked up): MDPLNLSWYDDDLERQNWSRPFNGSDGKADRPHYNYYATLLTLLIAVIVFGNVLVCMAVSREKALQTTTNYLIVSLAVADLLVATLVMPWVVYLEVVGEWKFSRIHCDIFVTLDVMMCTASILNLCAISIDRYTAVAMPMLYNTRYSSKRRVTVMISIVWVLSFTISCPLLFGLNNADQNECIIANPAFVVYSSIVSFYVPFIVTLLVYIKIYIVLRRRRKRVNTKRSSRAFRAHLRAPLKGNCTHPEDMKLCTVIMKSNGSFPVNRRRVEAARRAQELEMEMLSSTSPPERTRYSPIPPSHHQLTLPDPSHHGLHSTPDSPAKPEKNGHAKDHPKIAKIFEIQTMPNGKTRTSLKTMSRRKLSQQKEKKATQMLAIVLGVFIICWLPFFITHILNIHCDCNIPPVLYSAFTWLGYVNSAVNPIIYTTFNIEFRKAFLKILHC

activation, active:
O=C(c1ccco1)N1CCN(Cc2cccc(C(F)(F)F)c2)CC1 41.8%, CCS(=O)(=O)N1CCC(N2CCN(c3ccccc3)CC2)CC1 45.9%, Oc1ccc(CN2CCN(c3ncccn3)CC2)cc1 57.4%, O=C(c1cccs1)N1CCN(Cc2ccc3c(c2)OCO3)CC1 46.9%, COCCNc1nc(NCc2ccc(NC(C)=O)cc2)c2sccc2n1 67.7%, COc1ccc(CCn2c(NN=C3CCCC3)nc3c2c(=O)[nH]c(=O)n3C)cc1 46%, Cc1ccc(CN2CCN(c3ncccn3)CC2)c(C)c1 101%

activation, inactive:
COc1ccc(N2C(=O)C3C(C2=O)C(C(=O)c2ccccc2)N2CCCC32)cc1 (stereo not given) -3.43%, CC1CCN(c2nc3c(c(=O)[nH]c(=O)n3C)n2CCCc2ccccc2)CC1 1.37%, CC(=O)Nc1cccc(/C(C)=N/NC(=O)c2c(-c3ccccc3Cl)noc2C)c1 -0.376%, COc1ccc(OCc2nnc3n2N=C(c2ccccc2)C(CC(=O)O)S3)cc1 (stereo not given) -4.75%, Cc1nn(-c2ccccc2)c2c1c(C)c(CCC(=O)NCC1CCCO1)c(=O)n2C (stereo not given) -0.567%, Brc1cnc2ccccc2c1N1CCCCC1 -0.246%, CCOc1ccc(Oc2nc(C)cc(OC)n2)nn1 -3.16%, O=c1ccn([C@@H]2O[C@H](CNS(=O)(=O)c3cc4ccccc4s3)[C@@H](O)[C@H]2O)c(=O)[nH]1 -2.86%, COc1ccc(S(=O)(=O)N(C)C[C@@H]2Oc3ccc(NS(=O)(=O)c4cn(C)cn4)cc3C(=O)N([C@@H](C)CO)C[C@@H]2C)cc1 -2%, CCOc1ccc(NC(=O)CN(C)CC(=O)NC(C)c2ccccc2)cc1OCC (stereo not given) -5.49%, CC(C)c1cccc(-c2csc(C(O)c3ccccc3)n2)c1 (stereo not given) 5.04%, CON(C)S(=O)(=O)c1ccc2c(c1)NC(=O)C1CCCN21 (stereo not given) -0.103%, CCc1ccc(OCC(=O)OC(C)C(=O)NC2CC2)cc1 (stereo not given) -2.44%, COc1cccc(OCc2cc(C(=O)N3CCN(C(=O)c4ccco4)CC3)no2)c1 2.91%, CN(C)C(=O)CCC(=O)N1CCCCC1C(=O)Nc1ccc(Oc2ccccc2F)cc1 (stereo not given) -8.59%, O=C(NNc1nc(N2CCCC2)nc(N2CCCC2)n1)c1ccccc1 1.25%, Cc1ccc(CN2CCN(/N=C/c3cccnc3)CC2)c(C)c1 -1.75%, CC(C)c1ccc(S(=O)(=O)N2CCN(C(=O)CN3C(=O)NC(C)(c4ccccc4)C3=O)CC2)cc1 (stereo not given) 1.77%, N#CC1(Nc2ccc3c4c(cccc24)CC3)CCCCC1 -1.77%, CCC(=O)N1c2ccc(S(=O)(=O)NCc3ccco3)cc2CC1C (stereo not given) 4.56%, COc1ccc(NC(=O)C2=NNC(=O)CC2)cc1S(=O)(=O)N1CCCCC1 3.11%, COC(=O)c1cc(CNC(=O)CC(C)c2ccccc2)ccc1OC (stereo not given) -6.11%, COc1ccc(C(C)(O)c2nc(-c3ccc(C)c(C)c3)cs2)cc1 (stereo not given) 0.66%, CN(C)CCNC(=O)c1ccc(-c2cn3c(-c4ccc(Oc5ccccc5)cc4)cnc3cn2)cc1 3.24%, OCCN1CCN(c2ncnc3c2ncn3[C@H]2CN(Cc3ccco3)C[C@@H](CO)O2)CC1 2.19%, Oc1ccccc1CNc1ncc(Br)cc1Br 0.262%, O=C(OCC(=O)N1CCN(C(=O)c2ccco2)CC1)c1c(Cl)cccc1Cl -10.9%, CC(NC(=O)CNC(=O)Cc1cccc2ccccc12)c1ccc(S(N)(=O)=O)cc1 (stereo not given) -2.38%, O=C(CSc1nc2cccc(F)c2c(=O)n1-c1ccccc1)Nc1ccc2c(c1)CCC2 0.472%, O=C1C=CN2CCCC2CC1 (stereo not given) -2.65%, CN(CCc1ccccn1)C1CCCN(S(=O)(=O)c2ccccc2Cl)C1 (stereo not given) 4.32%, CSCCC(NC(=O)COc1ccccc1)C(=O)N(C)CC(=O)Nc1ccc(C)cc1 (stereo not given) -3.34%, O=C(NNS(=O)(=O)c1ccc(F)cc1)C1CCCCC1 -2.79%, Cc1cccc(NC(=O)c2ccc(OCC(=O)NCc3ccccc3)cc2)c1C -2.68%, Cc1noc(C)c1C(=O)NC(C)c1ccc2c(c1)OCO2 (stereo not given) 2.73%, O=S(=O)(NCCS(=O)(=O)N1CCN(c2ccccc2)CC1)c1ccc(F)cc1 -3.38%, Cc1ccc(Sc2cc(N3CCOCC3)nc(-c3ccccc3)n2)cc1 2.6%, Cc1ccc(CN2CCN(/N=C/c3ccco3)CC2)c(C)c1 -3.14%, CCCOc1cc(C)c(S(=O)(=O)n2nnc3ccccc32)cc1C 2.16%, O=C(NCCO)c1cccc(-c2cccc3nccn23)c1 -5%, Cc1cc(C)cc(N(CC(=O)N2CC=C(c3ccccc3)CC2)S(=O)(=O)c2c(C)noc2C)c1 0.128%, COc1ccc(C(=O)NNC(=O)c2cnccn2)cc1[N+](=O)[O-] 4.81%, CCCCN1C(=O)C(CC(=O)NC(c2ccccc2)c2ccccc2)CC(C(=O)N2CCOCC2)=C1C (stereo not given) -7.35%, CCn1c(SCC(=O)Nc2cccc(F)c2)nnc1-c1cc2cc(Br)ccc2o1 0.906%, CCCCN(Cc1ccccc1)C(=O)C1CCN(Cc2sccc2C)CC1 -2.44%, COc1ccccc1CCNC(=O)CN1C(=O)NC2(CCCC2)C1=O -3.81%, c1cnc(N2CCN(c3ccc4ccccc4n3)CC2)nc1 -9.01%, CC(=O)NN=C(C)c1ccc(NC(=O)C2CC2)cc1 -2.2%, CCOC(=O)C(C)Sc1nnc(CSc2nc3nc(C)cc(C)n3n2)o1 (stereo not given) -4.24%, Cc1nc(-c2ccc(F)cc2)c(CC(=O)N(C)CC(=O)Nc2c(C)cccc2C)s1 0.938%, CCNC(=O)Nc1ccc(S(=O)(=O)Nc2cnc(C)nc2C)cc1 -5.47%, COc1ccccc1N1CCN(S(=O)(=O)CCNC(=O)c2ccc(OC(C)C)cc2)CC1 4.66%, CC(C)(O)C#Cc1ccc(CNC[C@H]2O[C@@H](n3cnc4c(=O)[nH]c(N)nc43)[C@H](O)[C@@H]2O)s1 -5.21%, COc1ccc(-c2ccc3[nH]c4c(c3c2)CCN2C[C@H]3[C@H](C)ON(C)[C@H]3C[C@@H]42)cc1 -8.14%, CC1(C(=O)Nc2ccccc2Br)CCN1C(=O)CC1CC1 (stereo not given) -0.948%, Nc1ncnc2c1ncn2[C@@H]1O[C@H](C(=O)N2CCCN(Cc3ccccc3F)CC2)[C@@H](O)[C@H]1O -3.13%, COc1cccc(CNc2nc(NCc3cccs3)nc3ccsc23)c1 -1.88%, Cn1nc(C(F)(F)F)c(C(=O)Nc2cccc(C(F)(F)F)c2)c1SCc1ccc(Cl)cc1 2.52%, CO/N=C/c1cn(-c2ccc(Cl)cc2)nn1 -5.2%, Cc1cc(C)cc(C(=O)N(CCc2ccccc2)C2=CC3CCC(C2)N3C)c1 (stereo not given) 0.198%, Cc1ccccc1Nc1scc(-c2ccc(Br)cc2)[n+]1-c1ccccc1C -4.78%, N#CC1=C(N)N(c2ccc(F)cc2)C(=O)C1 -1.46%, CC1CCc2c(sc3c2C2=NS(=O)(=O)CCN2C=N3)C1 (stereo not given) -1.75%
